Data taken from the supplement of paper PMC11417369.
Over roughly 25,000 sequences, “ln(normalized median fluorescence intensity)” has its median near 9.3; the highest 2% begin near 10. Only a selection was taken, and the highest values are over-represented in it overall.

System: PF3D7_0420300 AP2 domain 1 (GST-tagged)
Assay: gcPBM binding intensity (ln(normalized median fluorescence intensity)); higher = stronger DNA binding
How it was run: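 Binding intensity values are the highest Masliner-normalised natural-log median intensity among replicate spots of either probe orientation. The binding step lasted 1 h in 1× PBS with 1% milk, 0.2 mg/ml BSA, 0.5% salmon testes DNA and 0.03% Triton X-100, using GST-tagged P. falciparum DNA-binding domains expressed in E. coli on an Agilent 4 × 180k array of primer-extended double-stranded 36-bp intergenic genomic probes plus negative controls. Alexa488 anti-GST antibody and a 488 nm scan detected bound protein.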

Sequence	gcPBM binding intensity (ln)
TAAAAATAGTATACAACACACGAGGGAAAATAAAGT [CACACA_site3837]	10.2
TCTTTTTAGATATATACACACCGTGTCTACCTATAC [CACACA_site7551]	9.41
AGCTAATATATCTTATATTCATATAAAAAAATATAT [CACACA_negctrl_site1786]	8.94
AGTATACACAGACACACACACACATATATATATATA [CACACA_site8510]	10.2
ATAAAAAGGAAACACACACACACACCCATATATATA [CACACA_site904]	10.2
AAAAAAAAAAAAAAGGTGCAAATAAATTAACCTTAT	9.16
ATATAAGAAAAGCACACACACACAAAAAAAAAAAAA [CACACA_site2827]	10.1
GTATATATATATATATGTACTAATTAGTAGTTTACG [XGTACX_site6274]	9.25
AAAATTAAAAATAACACACACATATTTATATTTATA [CACACA_site7329]	9.75
TATATACAGAAACACACACACACATATATATATATA [CACACA_site2247]	10.1
TGAAAAAAGAAAAATACACACATATAATATAATATA [CACACA_site2255]	9.7
AGAAAGGATATTATATGTACATATCTTTGTATTTTT [XGTACX_site5040]	9.36
TATACACGCGGACACACACACACACGCAAAAAAAAA [CACACA_site6377]	10.1
GGAATAATATAAAACACACACATAAATATAAATATA [CACACA_site3376]	9.9
CTAAAATACGAACACACACACACATATAAATAAATA [CACACA_site7872]	10.3
TTTGTTATGGTTTTCTCACACATATATATATATATA [CACACA_site4617]	9.5
TGTTGTAAATTAAAGACATGCACGTGAGAAAATATA [TGCATGCA_site285]	9.51
TAGTATAATATGAACACACACACACCGACAAAAAAA [CACACA_site5151]	9.99
AAAAGAGAAATGGGCACACACACACCCATTATATAT [CACACA_site1530]	9.88

Sequence	gcPBM binding intensity (ln)
AATAAATAAATAAATATATATATATATATATATATA [CACACA_negctrl_site708]	8.86
AAAATAAAATATTTCTGTACTTATAACTATTCTATA [XGTACX_site8007]	9.14
AAATATTTTATACTTGCACACAAAATATATTAAAAT [CACACA_site8606]	9.32
ACCGTGGGAGGACACACACACACACGCACATATATA [CACACA_site6289]	10.3
TAAAAAAAAATATATAAACACACATATTTATATACA [CACACA_site8469]	9.36
AAAATACCCGGACACACACACATATATATATATATT [CACACA_site6137]	9.96
AATACTTACCAAAATACACACACACCCAAAATATAT [CACACA_site8559]	10.1
AAAATTTTTAGTTATACACACAACATAGAAAATATT [CACACA_site328]	9.47
AAAAATTAAAATATTATAGTTGAAACTTTTATAAAT [TGCATGCA_negctrl_site454]	8.81
AAAAAAAAAAAACATACACACATACATACCTATATA [CACACA_site6575]	9.78
ACAAAATGTAAATAAACACACATATATATATATATA [CACACA_site1281]	9.3
TTGTTCCACAAAAATTTAGTCAAAAAAAAATAAAAA [TGCATGCA_negctrl_site546]	8.79
AAACATAAGAGACACACACACATATATAAATAAATA [CACACA_site7674]	10.2
AAGAAAATTGTCTGAAGTACAAAACATTAATAATAT [XGTACX_site4864]	9.27
AATAATAAACACAATCAAATAAAATATGAAATATAA [GTGCAC_negctrl_site307]	9.46
TAAATTTTAATATGCACACAAAATGTTATATTAAAA [CACACA_site4366]	9.11
ACTATTTTCTTCAAAACATGCACCACATAAACATAA [TGCATGCA_site200]	9.18
TTAAACCGTGGGAGCACACACACACCCCCACCCATA [CACACA_site331]	10.2
ATAATTAACAAATACACACACACACCCAGACAAAAA [CACACA_site4445]	10.2

Sequence	gcPBM binding intensity (ln)
ATTTACATAATAAAATGTACATTTATAAATATTATA [XGTACX_site1901]	9.13
TTTTGTTTTTGTAGAGTGCATAAAGAAGATATGTAT	9.1
AACACGCGCAGACACACACACACACCCACATATATA [CACACA_site2205]	10.2
AAAAAAAATACATACACACACACACGCACATATATA [CACACA_site7645]	10.4
GTACTTGTATTATGCACACATATAATTAAACATATA [CACACA_site3312]	9.41
GAGAAATTTATACATACACACATATAAATATTATAG [CACACA_site7819]	9.6
CAAAAGAAGGTAAACACACACACACCCATACAAAAA [CACACA_site3765]	10.1
AGCACGCACAGACACACACACATATTTATATTTATA [CACACA_site6291]	9.94
CAAACACCCAAACACACACACACATACATACATACA [CACACA_site8044]	10.2
ATTATATATAAGAAGAGTACTGAATATGTGCAATAT [XGTACX_site4471]	9.55
CATATAAATAGACACACACACACATATAAATAAATA [CACACA_site7156]	10.3
AACACGCGCGGACACACACACACACCCACATATATA [CACACA_site5252]	10.4
AATGCTATCATTAATGCACACATTTAAAATTAATAT [CACACA_site3548]	9.22
GTAATATCAATATAAAGTACACACTATAGTATGTAT [XGTACX_site4714]	9.52
TTCTTACATGAGTGTACACACTTTTTTTCAGAAAAT [CACACA_site4215]	9.19
TACACGCAGAAACACACACACACACCCATATATATA [CACACA_site637]	10.3
AAAAAAAAAAAAAAAACACACACATACACCCAAAAA [CACACA_site7910]	9.69
AGAAATTATAAATACCTACACACTTATCAAAATAAA [CACACA_site2264]	9.55
AAAAAAAAAAAACACACACACAAAATAAACAAACAA [CACACA_site2721]	10.3
